Test results reported in the supplement of paper PMC10849652.
Targets with a hit are over-represented here; the source holds about 7,900 in all. About 0.6% of all pairs of compound and target were hits. A number with no mark means an inactive call.

How the values were obtained:
Experiment in all cases: log2 fold change, soluble protein after heating vs DMSO (PISA); higher = thermal stabilisation; K562 cells, 10 uM, 30 min; active = over 0.2 and 3.5 SD of the protein, either way, in both replicates (recomputed)
YAE1 = YAE1 (UniProt Q9NRH1)
Method in brief: (§1)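 K562 cells at 2×10^6 cells/mL were given 10 μM compound for 30 min. Aliquots then went through 3 min of heating across 48°C-58°C, were pooled, and were extracted in PBS with 0.5% NP-40 at 4°C, and the supernatant after 21,000xg for 90 min was quantified by TMTpro 16plex LC-MS/MS with channel sums equalised. Thermal stability relative to control samples, from duplicates, is given as log2 fold change.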

YBX1 [1] = biological target: YBX1 (UniProt P67809)
Method in brief: as §1

YES1 = YES1 (UniProt P07947)
Method in brief: as §1

YIPF4 = YIPF4 (UniProt Q9BSR8)
Method in brief: as §1

YIPF5 isoform 3 = YIPF5 isoform 3 (UniProt Q969M3)
Method in brief: as §1

YIPF6 = YIPF6 (UniProt Q96EC8)
Method in brief: as §1

YLPM1 = YLPM1 (UniProt P49750)
Method in brief: as §1

YOD1 = YOD1 (UniProt Q5VVQ6)
Method in brief: as §1

YPEL5 = YPEL5 (UniProt P62699)
Method in brief: as §1

YWHAB = YWHAB (UniProt P31946)
Method in brief: as §1

YWHAQ = YWHAQ (UniProt P27348)
Method in brief: as §1

YWHAZ [2] = biological target: YWHAZ (UniProt E7ESK7)
Method in brief: as §1

YWHAZ [3] = biological target: YWHAZ (UniProt P63104)
Method in brief: as §1

YY1 = YY1 (UniProt P25490)
Method in brief: as §1

ZADH2 = ZADH2 (UniProt Q8N4Q0)
Method in brief: as §1

ZBTB21 = ZBTB21 (UniProt Q9ULJ3)
Method in brief: as §1

ZBTB43 = ZBTB43 (UniProt O43298)
Method in brief: as §1

ZC3H18 = ZC3H18 (UniProt Q86VM9)
Method in brief: as §1

ZBTB17 isoform 2 = ZBTB17 isoform 2 (UniProt Q13105)
Method in brief: as §1

YBX1 [4] = biological target: YBX1 (UniProt C9J5V9)
Method in brief: as §1

Chain of YLPM1 (P49750 whole entry, looked up): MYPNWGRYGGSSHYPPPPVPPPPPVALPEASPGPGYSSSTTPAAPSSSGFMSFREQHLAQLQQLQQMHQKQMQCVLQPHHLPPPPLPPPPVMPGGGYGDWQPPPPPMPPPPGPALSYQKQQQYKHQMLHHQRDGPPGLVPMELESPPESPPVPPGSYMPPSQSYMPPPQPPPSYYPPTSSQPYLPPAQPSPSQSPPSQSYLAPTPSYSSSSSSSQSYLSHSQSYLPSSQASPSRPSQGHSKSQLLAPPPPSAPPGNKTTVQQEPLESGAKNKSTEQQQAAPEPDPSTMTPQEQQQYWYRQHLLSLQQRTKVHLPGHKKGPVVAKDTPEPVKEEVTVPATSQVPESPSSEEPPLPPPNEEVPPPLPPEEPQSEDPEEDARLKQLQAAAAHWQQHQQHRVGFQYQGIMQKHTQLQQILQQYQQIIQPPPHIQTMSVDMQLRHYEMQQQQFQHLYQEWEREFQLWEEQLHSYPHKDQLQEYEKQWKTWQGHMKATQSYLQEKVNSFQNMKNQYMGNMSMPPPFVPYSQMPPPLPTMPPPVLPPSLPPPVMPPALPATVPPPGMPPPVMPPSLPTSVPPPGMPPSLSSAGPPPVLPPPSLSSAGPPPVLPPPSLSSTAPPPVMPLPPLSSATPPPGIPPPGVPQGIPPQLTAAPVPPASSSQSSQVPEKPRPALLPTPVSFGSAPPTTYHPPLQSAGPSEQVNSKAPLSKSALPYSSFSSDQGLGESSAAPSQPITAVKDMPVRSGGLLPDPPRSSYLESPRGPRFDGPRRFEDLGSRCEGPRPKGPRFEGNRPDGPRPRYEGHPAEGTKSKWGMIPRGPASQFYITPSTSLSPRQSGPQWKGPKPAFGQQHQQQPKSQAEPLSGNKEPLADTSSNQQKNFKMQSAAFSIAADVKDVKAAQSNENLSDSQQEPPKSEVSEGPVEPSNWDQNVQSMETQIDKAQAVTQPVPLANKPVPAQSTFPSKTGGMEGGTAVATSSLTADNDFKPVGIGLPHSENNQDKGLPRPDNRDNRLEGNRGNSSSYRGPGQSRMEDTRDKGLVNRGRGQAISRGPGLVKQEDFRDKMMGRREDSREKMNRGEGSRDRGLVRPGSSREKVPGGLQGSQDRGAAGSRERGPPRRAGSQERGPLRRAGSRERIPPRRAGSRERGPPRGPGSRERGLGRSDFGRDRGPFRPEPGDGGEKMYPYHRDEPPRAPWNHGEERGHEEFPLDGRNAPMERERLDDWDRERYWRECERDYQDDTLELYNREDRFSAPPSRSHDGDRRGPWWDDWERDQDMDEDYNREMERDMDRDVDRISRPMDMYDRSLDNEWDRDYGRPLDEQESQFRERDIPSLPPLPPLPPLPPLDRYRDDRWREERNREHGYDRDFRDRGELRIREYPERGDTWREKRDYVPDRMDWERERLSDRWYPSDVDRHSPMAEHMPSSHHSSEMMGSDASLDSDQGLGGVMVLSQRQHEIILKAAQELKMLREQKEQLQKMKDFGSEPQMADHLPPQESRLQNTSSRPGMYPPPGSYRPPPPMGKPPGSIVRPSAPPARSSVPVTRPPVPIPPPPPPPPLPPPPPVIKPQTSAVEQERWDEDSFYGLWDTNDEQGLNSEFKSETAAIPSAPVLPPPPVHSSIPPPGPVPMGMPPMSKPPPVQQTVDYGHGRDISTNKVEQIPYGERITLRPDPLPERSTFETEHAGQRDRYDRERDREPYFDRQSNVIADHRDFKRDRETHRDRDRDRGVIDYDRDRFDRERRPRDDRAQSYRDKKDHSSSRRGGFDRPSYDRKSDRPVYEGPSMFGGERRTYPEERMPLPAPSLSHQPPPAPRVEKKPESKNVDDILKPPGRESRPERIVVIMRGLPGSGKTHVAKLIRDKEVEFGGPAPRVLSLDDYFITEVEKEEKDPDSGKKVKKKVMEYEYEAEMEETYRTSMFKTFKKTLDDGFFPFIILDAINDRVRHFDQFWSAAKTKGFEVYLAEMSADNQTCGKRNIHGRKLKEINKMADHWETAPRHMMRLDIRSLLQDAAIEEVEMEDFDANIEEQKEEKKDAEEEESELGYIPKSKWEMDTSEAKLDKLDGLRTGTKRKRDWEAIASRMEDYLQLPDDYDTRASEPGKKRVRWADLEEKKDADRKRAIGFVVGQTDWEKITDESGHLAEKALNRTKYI
Chain of YAE1 (Q9NRH1 whole entry, looked up): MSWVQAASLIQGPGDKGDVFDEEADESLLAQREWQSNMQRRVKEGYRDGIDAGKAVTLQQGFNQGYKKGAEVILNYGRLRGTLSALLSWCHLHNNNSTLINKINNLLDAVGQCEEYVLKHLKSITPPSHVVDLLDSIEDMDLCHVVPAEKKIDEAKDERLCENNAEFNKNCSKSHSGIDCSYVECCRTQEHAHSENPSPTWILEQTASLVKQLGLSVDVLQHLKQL
Chain of YWHAZ (UniProt P63104) (P63104 whole entry, looked up): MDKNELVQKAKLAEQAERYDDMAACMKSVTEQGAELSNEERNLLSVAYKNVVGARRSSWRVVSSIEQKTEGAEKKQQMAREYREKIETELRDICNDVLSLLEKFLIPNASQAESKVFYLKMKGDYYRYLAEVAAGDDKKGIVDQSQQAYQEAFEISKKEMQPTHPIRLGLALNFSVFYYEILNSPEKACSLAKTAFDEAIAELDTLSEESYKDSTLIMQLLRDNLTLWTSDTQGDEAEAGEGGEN
Chain of YWHAB (P31946 whole entry, looked up): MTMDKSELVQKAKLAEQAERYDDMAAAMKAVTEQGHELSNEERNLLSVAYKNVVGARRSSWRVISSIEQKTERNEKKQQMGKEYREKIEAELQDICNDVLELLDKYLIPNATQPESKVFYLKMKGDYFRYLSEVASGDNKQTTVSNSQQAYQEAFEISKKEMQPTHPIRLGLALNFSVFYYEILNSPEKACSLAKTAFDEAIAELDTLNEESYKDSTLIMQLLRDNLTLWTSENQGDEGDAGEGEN
Chain of YY1 (P25490 whole entry, looked up): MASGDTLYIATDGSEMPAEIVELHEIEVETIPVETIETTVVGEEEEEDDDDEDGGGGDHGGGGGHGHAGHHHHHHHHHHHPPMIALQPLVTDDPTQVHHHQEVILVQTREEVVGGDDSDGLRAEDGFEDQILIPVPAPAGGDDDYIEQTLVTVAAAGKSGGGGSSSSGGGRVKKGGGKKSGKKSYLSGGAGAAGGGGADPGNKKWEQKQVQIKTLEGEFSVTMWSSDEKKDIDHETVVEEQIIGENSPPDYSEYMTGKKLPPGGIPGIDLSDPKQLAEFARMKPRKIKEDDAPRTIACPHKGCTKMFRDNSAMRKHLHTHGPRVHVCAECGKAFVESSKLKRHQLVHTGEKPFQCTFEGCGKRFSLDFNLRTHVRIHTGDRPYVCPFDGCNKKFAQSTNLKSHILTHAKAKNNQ
Chain of YES1 (P07947 whole entry, looked up): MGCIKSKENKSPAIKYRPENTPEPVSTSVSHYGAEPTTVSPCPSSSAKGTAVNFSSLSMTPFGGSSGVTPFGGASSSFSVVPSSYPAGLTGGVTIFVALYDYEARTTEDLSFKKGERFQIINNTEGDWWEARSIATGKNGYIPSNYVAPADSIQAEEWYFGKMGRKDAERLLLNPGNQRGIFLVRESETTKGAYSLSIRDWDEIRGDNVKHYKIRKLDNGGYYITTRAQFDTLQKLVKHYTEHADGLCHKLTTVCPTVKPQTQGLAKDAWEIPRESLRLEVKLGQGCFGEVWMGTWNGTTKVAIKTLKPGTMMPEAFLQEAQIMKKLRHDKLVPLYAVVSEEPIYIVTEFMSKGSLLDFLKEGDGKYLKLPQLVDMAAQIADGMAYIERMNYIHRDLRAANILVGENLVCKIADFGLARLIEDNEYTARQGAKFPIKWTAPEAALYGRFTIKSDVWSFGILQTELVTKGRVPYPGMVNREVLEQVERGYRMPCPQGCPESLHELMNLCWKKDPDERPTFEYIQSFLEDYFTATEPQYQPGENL
Chain of YIPF4 (Q9BSR8 whole entry, looked up): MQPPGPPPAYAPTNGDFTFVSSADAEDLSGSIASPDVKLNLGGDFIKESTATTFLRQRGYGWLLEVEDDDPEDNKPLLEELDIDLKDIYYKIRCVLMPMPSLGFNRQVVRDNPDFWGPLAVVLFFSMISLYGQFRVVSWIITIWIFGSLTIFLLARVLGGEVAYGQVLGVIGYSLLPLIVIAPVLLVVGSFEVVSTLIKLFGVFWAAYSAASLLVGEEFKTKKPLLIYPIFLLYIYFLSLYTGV
Chain of YBX1 (UniProt P67809) (P67809 whole entry, looked up): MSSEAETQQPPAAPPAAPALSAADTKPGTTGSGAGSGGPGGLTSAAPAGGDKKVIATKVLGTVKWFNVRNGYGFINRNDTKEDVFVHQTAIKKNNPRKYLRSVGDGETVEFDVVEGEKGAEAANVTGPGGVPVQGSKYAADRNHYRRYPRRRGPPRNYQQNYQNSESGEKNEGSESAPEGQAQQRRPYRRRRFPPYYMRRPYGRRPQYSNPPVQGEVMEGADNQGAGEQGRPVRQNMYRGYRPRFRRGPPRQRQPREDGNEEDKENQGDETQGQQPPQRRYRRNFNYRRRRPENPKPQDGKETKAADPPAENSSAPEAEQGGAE
Chain of YIPF6 (Q96EC8 whole entry, looked up): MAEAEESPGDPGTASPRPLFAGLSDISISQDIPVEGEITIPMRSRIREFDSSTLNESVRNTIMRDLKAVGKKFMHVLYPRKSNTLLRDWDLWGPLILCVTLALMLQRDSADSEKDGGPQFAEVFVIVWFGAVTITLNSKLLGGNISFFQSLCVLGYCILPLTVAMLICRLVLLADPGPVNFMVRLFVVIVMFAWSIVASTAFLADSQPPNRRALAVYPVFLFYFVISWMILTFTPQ
Chain of YOD1 (Q5VVQ6 whole entry, looked up): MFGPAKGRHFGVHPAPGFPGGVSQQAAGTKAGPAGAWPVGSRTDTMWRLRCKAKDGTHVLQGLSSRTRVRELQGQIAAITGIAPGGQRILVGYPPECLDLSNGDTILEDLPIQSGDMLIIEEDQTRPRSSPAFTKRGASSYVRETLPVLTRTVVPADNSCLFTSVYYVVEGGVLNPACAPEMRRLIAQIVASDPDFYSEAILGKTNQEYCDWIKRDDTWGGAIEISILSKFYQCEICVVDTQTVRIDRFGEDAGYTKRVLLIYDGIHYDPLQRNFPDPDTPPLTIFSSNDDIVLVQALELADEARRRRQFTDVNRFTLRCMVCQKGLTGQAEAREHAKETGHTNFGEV

SMILES | log2 fold change (YAE1) | log2 fold change (YBX1 [1]) | log2 fold change (YES1) | log2 fold change (YIPF4) | log2 fold change (YIPF5 isoform 3) | log2 fold change (YIPF6) | log2 fold change (YLPM1) | log2 fold change (YOD1) | log2 fold change (YPEL5) | log2 fold change (YWHAB) | log2 fold change (YWHAQ) | log2 fold change (YWHAZ [2]) | log2 fold change (YWHAZ [3]) | log2 fold change (YY1) | log2 fold change (ZADH2) | log2 fold change (ZBTB21) | log2 fold change (ZBTB43) | log2 fold change (ZC3H18) | log2 fold change (ZBTB17 isoform 2) | log2 fold change (YBX1 [4])
Cc1nc(Nc2ncc(C(=O)Nc3c(C)cccc3Cl)s2)cc(N2CCN(CCO)CC2)n1 [dasatinib] | 0.152 | 0.167 | -0.737 (active) | 0.021 | 0.055 | 0.256 | -0.062 | -0.115 | -0.004 | 0.006 | -0.149 | -0.094 | -0.044 | -0.001 | 0.035 | -0.005 | -0.034 | 0.038 |  | 
CC(C)C[C@@H](C=O)NC(=O)[C@H](CC(C)C)NC(=O)[C@H](CC(C)C)NC(=O)OCc1ccccc1 | 0.007 | 0.083 | 0.068 | -0.016 | -0.012 | 0.02 | 0.028 | 0.045 | 0.05 | -0.003 | -0.184 | 0.019 | -0.098 | 0.091 | -0.045 | -0.013 | 0.05 | -0.042 |  | 
O=C(O)c1ccc2c(c1)nc(Nc1cccc(Cl)c1)c1ccncc12 [silmitasertib] | -0.009 | 0.125 | 0.004 | -0.006 | 0 | 0.02 | -0.009 | 0.021 | 0.116 | -0.014 | 0 | -0.065 | -0.078 | 0.057 | 0.053 | 0.104 |  | 0.135 | 0.023 | 
NC(=O)c1cnc(N[C@@H]2CCCC[C@@H]2N)nc1Nc1cccc(-n2nccn2)c1 | -0.038 | 0.048 | -0.114 | 0.091 | -0.016 | -0.088 | -0.034 | -0.061 | -0.019 | -0.05 | 0.172 | -0.186 | 0.108 | -0.037 | -0.025 | -0.044 | 0.092 | -0.221 |  | -0.031
CCCc1cc(C)[nH]c(=O)c1CNC(=O)c1cc(-c2ccnc(N3CCN(C)CC3)c2)cc2c1cnn2C(C)C | -0.083 | 0.055 | 0.075 | -0.036 | -0.005 | -0.067 | 0.083 | -0.017 | 0.014 | -0.031 | 0.241 | -0.393 | 0.056 | -0.006 | 0.004 | -0.008 |  | -0.011 | -0.158 | 
Cc1ccc(NC(=O)c2ccc(CN3CC[C@H](N(C)C)C3)c(C(F)(F)F)c2)cc1Nc1nccc(-c2cncnc2)n1 [bafetinib] | 0.013 | 0.146 | 0.049 | -0.045 | -0.028 | -0.169 | 0.083 | -0.07 | 0.064 | -0.008 | -0.035 | -0.131 | -0.022 | -0.044 | -0.08 | 0.194 | -0.006 | 0.033 | 0.07 | 
CC(=O)c1cnc2ccc(-c3cc(Cl)c(O)c(Cl)c3)nc2c1N[C@H]1CC[C@H](CN(C)C)CC1 | 0.078 | 0.155 | -0.819 (active) | -0.197 | 0.023 | 0.008 | -0.093 | -0.04 | -0.173 | -0.019 | 0.118 | -0.081 | 0.06 | -0.084 | -0.131 | -0.42 (active) | 0.008 | -0.155 |  | -0.085
FC(F)(F)c1ccc(/C=C/c2nc(COc3ccc(CCCCn4ccnn4)cc3)co2)cc1 [mubritinib] | -0.062 | -0.031 | -0.067 | 0.024 | 0.012 | 0.036 | -0.038 | 0.108 | -0.202 | 0.045 | 0.049 | 0.11 | 0.015 | -0.055 | -0.294 (active) | 0.003 |  | -0.042 | -0.131 | 
COc1cc(Nc2ncc3c(n2)-c2ccc(Cl)cc2C(c2c(F)cccc2OC)=NC3)ccc1C(=O)O [alisertib] | -0.065 | -0.066 | -0.211 | -0.134 | -0.009 | 0.419 | 0.017 | 0.19 | 0.086 | 0.012 | -0.001 | -0.041 | -0.028 | -0.062 | 0.021 | -0.154 |  | -0.085 | 0.136 | 
O=C1NC(=O)/C(=C\c2ccc3nccnc3c2)S1 | -0.037 | -0.009 | -0.09 | 0.04 | 0.009 | 0.025 | 0.046 | 0.129 | -0.002 | 0.023 | 0.003 | -0.01 | -0.012 | 0.004 | -0.05 | 0.156 | -0.054 | 0.035 | 0.171 | 
COc1cc(C(=O)O)ccc1NC(=O)[C@@H]1N[C@@H](CC(C)(C)C)[C@](C#N)(c2ccc(Cl)cc2F)[C@H]1c1cccc(Cl)c1F [idasanutlin] | 0.124 | 0.159 | 0.041 | -0.049 | -0.051 | -0.008 | -0.026 | -0.038 | 0.491 (active) | -0.053 | -0.084 | -0.061 | -0.026 | 0.077 | -0.235 | 0.026 | 0.002 | 0.23 |  | 0.131
CC[C@H](C)[C@H](NC(=O)[C@H]([C@@H](C)CC)N(C)C(C)=O)C(=O)N[C@H](C(=O)N[C@@H](CC(C)C)C(=O)[C@@]1(C)CO1)[C@@H](C)O [epoxomicin] | 0.118 | -0.191 | 0.009 | -0.005 | 0.023 | 0.013 | 0.059 | 0.051 | -0.052 | 0.018 | 0.111 | -0.075 | 0.041 | -0.003 | 0.077 | -0.168 | -0.054 | -0.059 |  | 
O=C(Nc1nc2ccccc2n1CCN1CCOCC1)c1cccc([N+](=O)[O-])c1 [IRAK-1-4 Inhibitor I] | 0.103 | -0.117 | -0.152 | 0.093 | -0.035 | 0.029 | -0.06 | 0.019 | -0.093 | 0.127 | 0.084 | 0.005 | 0.105 | -0.026 | 0.036 | 0.006 | -0.043 | -0.036 |  | 0.049
CC(C)N(C[C@H]1O[C@@H](n2cnc3c(N)ncnc32)[C@H](O)[C@@H]1O)[C@H]1C[C@@H](CCc2nc3cc(C(C)(C)C)ccc3[nH]2)C1 [pinometostat] | 0.011 | 0.053 | 0.035 | -0.031 | 0.016 | 0.023 | 0.003 | -0.021 | 0.068 | -0.031 | -0.067 | -0.035 | -0.026 | 0.02 | 0 | 0.209 | -0.05 | 0.053 |  | -0.093
CN(CCOc1ccc(C[C@@H]2SC(=O)NC2=O)cc1)c1ccccn1 (racemic) [rosiglitazone] | 0.062 | -0.074 | 0.013 | 0.005 | 0.003 | 0.027 | 0.047 | 0.029 | -0.048 | 0.038 | 0.012 | 0.019 | 0.008 | -0.015 | 0.063 | 0.103 | 0.052 | -0.036 | 0.063 | 
